# Measured values from PubChem BioAssay.
# Activity calls are given as the source filed them.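 Rule for the calls, unless noted: active = inhibition of the reporter signal at or above 50%; inactive = inhibition below 50%.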
# Columns and labels:
# [1] = inhibitors of TNFa-induced NFkB p65 translocation, primary screen, imaging, HUVEC, MLSMR starter and 10KST1 sets (AID 438;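 active = inhibition above 20% together with a positive visual image hit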;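 note: compound added about 3h40 before a 20 min TNFalpha stimulation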;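 for inhibition: signal is the nuclear over cytoplasmic p65 intensity ratio per well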); conditions: HUVEC TNFa-induced p65 nuclear translocation; cell count: measured here: nuclei count (cytotoxicity indicator), at 2.08 µM unless noted; inhibition: at 2 µM, stronger effect = higher value unless noted
# [2] = reduction of polyQ htt aggregates in cells – imaging, exon1htt(103Q)mCFP cells, high-content imaging, primary screen (AID 483;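 active = visual image review flags a hit and inhibition of aggregation exceeds 20%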;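 note: compound exposure lasted 3 days before fixation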;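 for nuclei count: percent of the per-plate median nuclei count of sample wells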); conditions: exon1htt(103Q)mCFP cell line, aggregate imaging, at 2 µM; inhibition of aggregation: stronger effect = higher value; nuclei count: measured here: cell count, toxicity
# [3] = endothelial E-selectin expression blockers – imaging, HUVEC, immunofluorescence, MLSMR starter and 10KST1 sets, primary screen (AID 487;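 active = visually confirmed hit in the image check and inhibition above 20%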;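 for inhibition: signal is fraction of cell area covered by stained E-selectin grains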;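 for nuclei count: 100% = median nuclei count of all wells on the same plate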); conditions: HUVEC TNFalpha-induced E-selectin immunofluorescence imaging, at 2 µM; inhibition: stronger effect = higher value; nuclei count: measured here: cell number, toxicity
# [4] = biological target: Voltage-gated potassium channel subunit beta-2 (Rattus norvegicus) (UniProt P62483); assay: inhibitors of rat Kvbeta2 reductase activity – biochemical, NADPH fluorescence, primary screen (AID 622;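 active = fluorescence slope higher than the sample average by over 3 SD, cut at about -0.22 in these data, passing the limit was not always enough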;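 note: slope of raw intensity against log time taken from 70 to 1610 s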); conditions: recombinant KvBeta, 4-cyanobenzaldehyde reduction, at 10 µM, stronger effect = higher value
# [5] = biological target: Voltage-gated potassium channel subunit beta-2 (Rattus norvegicus) (UniProt P62483); assay: enhancers of rat Kvbeta2 NADPH turnover – biochemical, NADPH fluorescence, primary screen (AID 623;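 active = NADPH fluorescence slope more negative than the mean of all samples by about 3 SD, 99.7% confidence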;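 note: fluorescence intensity change per second fitted from 20 to 320 s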); conditions: Recombinant KvBeta, NADPH fluorescence decrease slope, 10 min; at 10 µM; stronger effect = lower value
# [6] = biological target: Muscarinic acetylcholine receptor M4 (Homo sapiens) (UniProt P08173); assay: M4-linked GIRK flux change, two-sided – cell-based, HEK293 M4/GIRK, thallium flux, BTC-AM, M4 allosteric agonist project, primary screen (AID 625;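 active = fluorescence slope after compound addition differing from the mean of all tested samples at 99.7% confidence, mostly higher but some lower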;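 note: thallium influx through GIRK channels coupled to M4 in HEK293 cells with BTC-AM dye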); conditions: at 10 µM, actives lie on both sides
# [7] = blockers of RIG-like receptor reporter activation – cell-based, Sendai virus stimulus, luciferase, 10K MLSCN set, TLR/RLR signaling modifier project, primary screen (AID 602276;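 active = inhibition at or above 50% at 10 µM; inactive = inhibition below 50%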;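 note: firefly luciferase from ISG56 promoter only with Renilla not read in this screen; 0% = Sendai virus plus DMSO and 100% = medium plus DMSO without virus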); conditions: HEK293 RL24 IRF3 luciferase reporter, at 10 µM, stronger effect = higher value
# [8] = TLR3 IRF3 reporter activation blockers – cell-based, poly I:C stimulus, luciferase, 10K MLSCN set, primary screen (AID 602277); conditions: HEK293-TLR3 RL24 IRF3 luciferase reporter, at 10 µM, stronger effect = higher value
# [9] = biological target: Alpha-2C adrenergic receptor (Homo sapiens) (UniProt P18825); assay: compounds altering alpha2C-coupled GIRK flux – cell-based, HEK293 alpha2C/GIRK1/2, thallium flux, primary screen (AID 624;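 active = fluorescence slope after compound addition differing from the mean of all screened samples at 99.7% confidence, in either direction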;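 note: slope of fluorescence ratio to pre-addition baseline per second over 15 to 24 s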); conditions: thallium flux BTC fluorescence, at 10 µM, actives lie on both sides
# [10] = inhibitors of larval lipid processing in zebrafish, primary screen, whole organism, PED6 fluorescence, gall bladder and intestine (AID 686;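 active = a full or partial loss of lipid-probe fluorescence in the fish gall bladder, intestine or both, judged by eye; inactive = no fluorescence loss, or compound toxic to the fish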;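 note: larvae 5 to 7 days old with five fish per well; signal comes from phospholipase A2 cleavage of quenched PED6 carried via bile; overnight exposure to compound and PED6 before scoring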); conditions: Zebrafish larvae PED6 lipid processing, fluorescence scoring
# Voltage-gated potassium channel subunit beta-2 (Rattus norvegicus), sequence (P62483 whole entry, looked up): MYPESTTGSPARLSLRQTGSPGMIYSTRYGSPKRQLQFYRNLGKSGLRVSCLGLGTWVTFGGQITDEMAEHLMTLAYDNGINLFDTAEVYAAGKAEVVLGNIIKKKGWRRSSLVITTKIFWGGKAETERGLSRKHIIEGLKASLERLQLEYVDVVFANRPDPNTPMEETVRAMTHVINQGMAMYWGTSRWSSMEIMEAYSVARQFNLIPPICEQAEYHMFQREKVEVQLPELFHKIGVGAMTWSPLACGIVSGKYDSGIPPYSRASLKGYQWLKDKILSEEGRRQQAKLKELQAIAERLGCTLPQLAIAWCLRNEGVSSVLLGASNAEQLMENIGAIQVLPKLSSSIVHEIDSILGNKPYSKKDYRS
# Muscarinic acetylcholine receptor M4 (Homo sapiens), sequence (P08173 whole entry, looked up): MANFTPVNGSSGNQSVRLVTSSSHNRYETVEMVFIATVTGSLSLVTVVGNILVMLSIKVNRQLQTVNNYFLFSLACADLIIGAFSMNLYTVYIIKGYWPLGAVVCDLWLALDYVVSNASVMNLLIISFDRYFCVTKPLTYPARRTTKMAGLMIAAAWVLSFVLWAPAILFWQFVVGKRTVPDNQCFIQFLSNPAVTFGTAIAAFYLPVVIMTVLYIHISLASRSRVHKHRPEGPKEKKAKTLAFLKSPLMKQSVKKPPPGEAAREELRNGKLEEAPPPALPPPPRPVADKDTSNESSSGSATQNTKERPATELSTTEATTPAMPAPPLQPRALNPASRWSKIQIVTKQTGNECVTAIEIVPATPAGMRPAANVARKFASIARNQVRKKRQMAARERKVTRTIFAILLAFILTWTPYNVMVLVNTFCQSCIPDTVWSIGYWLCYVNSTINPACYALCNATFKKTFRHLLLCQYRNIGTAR
# Alpha-2C adrenergic receptor (Homo sapiens), sequence (P18825 whole entry, looked up): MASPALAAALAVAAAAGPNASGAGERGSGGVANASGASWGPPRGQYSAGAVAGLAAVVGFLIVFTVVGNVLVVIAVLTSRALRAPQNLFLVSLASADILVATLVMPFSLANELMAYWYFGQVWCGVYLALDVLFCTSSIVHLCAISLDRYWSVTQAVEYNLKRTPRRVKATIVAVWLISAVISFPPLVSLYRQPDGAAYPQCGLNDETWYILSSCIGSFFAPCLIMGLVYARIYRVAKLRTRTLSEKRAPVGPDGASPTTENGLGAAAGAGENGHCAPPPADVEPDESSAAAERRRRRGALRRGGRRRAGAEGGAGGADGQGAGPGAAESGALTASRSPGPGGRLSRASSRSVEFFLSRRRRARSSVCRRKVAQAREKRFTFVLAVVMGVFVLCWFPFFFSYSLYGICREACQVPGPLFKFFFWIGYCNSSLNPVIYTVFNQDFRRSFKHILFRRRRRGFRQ
SMILES,cell count [1],inhibition [1],inhibition of aggregation [2],nuclei count [2],inhibition [3],nuclei count [3],fluorescence slope [4],NADPH fluorescence slope [5],fluorescence slope [6],inhibition [7],inhibition [8],slope [9],outcome [10]
COc1ccccc1OCCCn1cc(C(=O)c2ccco2)c2ccccc21,596,-2.5% (inactive),-12.2% (inactive),101%,-29.4% (inactive),111%,-0.309 (inactive),-2.9e-06 (inactive),0.00746 (inactive),-22.2% (inactive),-81.2% (inactive),–,–
C=CCOC(=O)COc1cc(C)cc2oc(=O)c3c(c12)CCC3,609,6% (inactive),20.1% (inactive),85.8%,75.7% (active),49.1%,-0.254 (inactive),-4.4e-05 (inactive),–,-1.05% (inactive),99.1% (active),0.00532 (inactive),inactive
CSc1ccc(C(=O)C(C)(C)N2CCOCC2)cc1,401,-5.2% (inactive),-13.1% (inactive),102%,-65.3% (inactive),105%,-0.577 (inactive),-4.3e-05 (inactive),0.00392 (inactive),14.9% (inactive),2.25% (inactive),–,–
CCCCn1c(O)c(C(C)=Nc2cccc(C(=O)O)c2)c(=O)[nH]c1=O,278,6.8% (inactive),4.7% (inactive),75.2%,-151% (inactive),199%,-0.604 (inactive),2.7e-05 (inactive),0.00369 (inactive),4.58% (inactive),3.8% (inactive),–,–
COc1ccc(OC)c(C2=NOC(C(=O)N3CCC4(CC3)OCCO4)C2)c1 (stereo not given),789,-17.7% (inactive),4% (inactive),84.6%,-52.4% (inactive),77.7%,-0.234 (inactive),-6.7e-06 (inactive),0.00835 (inactive),10.6% (inactive),17% (inactive),–,–
Cc1ccc(CS(=O)(=O)CCC(=O)N2CCC3(CC2)OCCO3)cc1,463,6% (inactive),-8.2% (inactive),111%,-31.5% (inactive),109%,-0.573 (inactive),-6.6e-05 (inactive),0.00375 (inactive),13.7% (inactive),16.9% (inactive),–,–
Cc1cccc(-n2c(-c3ccco3)nc3ccccc3c2=O)n1,344,-2.8% (inactive),3.4% (inactive),97.9%,20.8% (inactive),83.8%,-0.368 (inactive),7.6e-06 (inactive),0.00556 (inactive),-11.4% (inactive),-10.7% (inactive),–,–
OCC12COC3c4ccccc4C(OC1)N32 (stereo not given),478,-7.1% (inactive),-0.1% (inactive),109%,-7.2% (inactive),112%,-0.538 (inactive),-4.5e-06 (inactive),0.00589 (inactive),5.14% (inactive),12.6% (inactive),–,–
COc1ccc(CCNC(=O)c2c(N)n(CCN3CCOCC3)c3nc4ccccc4nc23)cc1,403,9.5% (inactive),-9.7% (inactive),90.9%,-157% (inactive),115%,-0.454 (inactive),-7.3e-05 (inactive),0.00515 (inactive),-3.7% (inactive),-28.7% (inactive),–,–
